Screens: PubChem BioAssay, several laboratories
Shown are actives, neighbours in structure and some others; about 1.4% of the full set was active somewhere.
ugtP null kill: kills S. aureus RN4220 lacking UgtP | S. aureus RN4220 ugtP deletion, OD600 growth, 16 h | growth inhibition, % (test concentration not listed) | actives 0.54% (n = 330,000) | AID 1259309; in the data active means growth inhibition above about 68%;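 further: plate controls were untreated wells for no effect and antibiotic for full effect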
CCHFV vOTU inh: CCHFV vOTU protease inhibition | inhibition, % at 11.5 µM | Pep-AMC fluorescence | AID 651958 | actives 0.55% (n = 370,000); in the data active means inhibition above about 30%; further: 0% = vehicle wells with enzyme and 100% = no enzyme wells
PriA SSB inh: K. pneumoniae PriA-SSBct interaction inhibition. AlphaScreen SSBct-PriA binding, biotinylated peptide. inhibition, % at 33 µM. actives 0.6% (n = 430,000); in the data active means inhibition mostly above about 37%, no sharp cut-off; inactive means mostly below about 20%;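 further: plate controls were negative control peptide for no effect and reference peptide for full effect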
Sa RN4220 lethal: S. aureus RN4220 growth inhibition | inhibition, % (concentration not given with the values) | actives 0.33% (n = 330,000) | OD600, 16 h; in the data active means inhibition above about 85%;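 further: plate controls were untreated cells for no effect and reference antibiotic for full effect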
Mtb hypoxia inh: Mtb hypoxia fluorescent reporter inhibition. M. tuberculosis hypoxia-regulated fluorescent reporter, fluorescence. AID 1159583. actives 0.1% (n = 300,000). fluorescence inhibition, % (test concentration not listed); in the data active means fluorescence inhibition mostly above about 23%, no sharp cut-off; inactive means mostly below about 17%
An asterisk follows results filed as active; nt = no result given.

SMILES	ugtP null kill	CCHFV vOTU inh	PriA SSB inh	Sa RN4220 lethal	Mtb hypoxia inh
O=[N+]([O-])c1ccc(C(=Nc2cccc3ccccc23)N2CCOCC2)cc1	18	-6	48*	-2	14
COc1ccc2oc(-c3csc(NC(=O)Cc4ccccc4)n3)cc2c1	nt	nt	0	nt	nt
COc1cc2cc(C(=O)Nc3ccc(C)c(C)c3)cc(-c3ccc(C)cc3)c2cc1OC	nt	nt	-13	nt	nt
O=C(Cc1ccccc1)NCCS(=O)(=O)N1CCN(c2cccc(Cl)c2)CC1	0	8	-2	-3	-6
COc1ccccc1/C=C/C=Nn1c(-c2ccc(C)cc2)n[nH]c1=S	-7	nt	19	19	25
O=S(=O)(c1ccc(Cl)cc1)N1CCN=C1SCc1cccc(Cl)c1	1	10	101*	5	10
Cc1c(N)c(C(C)(C)C)cc(C(C)(C)C)c1[N+](=O)[O-]	95*	8	-11	5	8
CCCCn1c(NS(=O)(=O)c2ccc(C)cc2)c(S(=O)(=O)c2ccc(C)cc2)c2nc3ccccc3nc21	nt	nt	62*	nt	nt
CN(C)CCCN(C(=O)c1ccc(S(=O)(=O)N2CCc3ccccc32)cc1)c1nc2ccc(Cl)cc2s1	-11	10	-2	0	9
CCOC(=O)C(C#N)=CC(C(=O)OCC)=C(N)N1CCN(c2ccccc2)CC1	0	nt	nt	7	7
CC(C)Oc1cccc(C(=O)NC(=S)Nc2ccc(N3CCN(C)CC3)cc2)c1	98*	6	12	6	18
C=CCCC1(C)NNc2nc(=O)c(C)nn21 (centres undefined)	nt	nt	98*	nt	nt
COc1ccc(-c2nc3ccccc3[nH]2)cc1	5	0	-12	2	2
CCCCN1CC(=O)N2C3c4cc(C)ccc4OCC3C(c3ccccc3)[C@]2(C)C1=O (some centres undefined)	-14	nt	nt	9	0
COc1ccc(CCNC(=O)NCCc2ccc3c(c2)CCCN3C)cc1	nt	nt	50*	nt	nt
O=S(=O)(Nc1ccc(N2CCCS2(=O)=O)cc1)c1cccs1	nt	nt	-8	nt	nt
Cc1csc(N/N=C/c2ccc([N+](=O)[O-])cc2)n1	nt	6	nt	nt	nt
CN(C)CCCn1c(SCC(=O)Nc2nc(-c3cccc(Br)c3)cs2)nc2ccccc2c1=O	100*	-1	17	101*	nt
CCc1ccc2c(c1)C(C)(C)C1(/C=C/c3ccco3)NC(=O)CCN21 (centres undefined)	nt	nt	50*	nt	nt
ON=Cc1c[nH]c2ccccc12	-5	nt	-1	1	nt
O=C(Nc1ccc(-n2nncc2-c2ccco2)cc1)c1cc2ccccc2oc1=O	-7	nt	46*	6	-4
CCCOc1ccc(C(=O)NC(=S)N2CCN(c3cc4c(cc3F)c(=O)c(C(=O)O)cn4CC)CC2)cc1	96*	-2	-5	44	-1
COCCCNC(=S)NNC(=O)c1ccccn1	5	7	82*	-2	16
N#Cc1c2ccccc2nc2ccccc12	7	-11	2	21	62*
Cc1onc(-c2ccccc2Cl)c1C(=O)Nc1nnc(-c2cccs2)o1	nt	nt	38*	nt	nt
SMILES	ugtP null kill	CCHFV vOTU inh	PriA SSB inh	Sa RN4220 lethal	Mtb hypoxia inh
Cc1nnc(NC(=O)CSc2ncc(-c3ccc(Br)cc3)n2-c2ccccc2C)s1	nt	nt	-1	nt	nt
CCCCn1c(O)c(C(=O)/C=C/c2ccc3c(c2)OCO3)c(=O)[nH]c1=O	nt	-10	-8	nt	nt
CCc1ccc(NC(=O)CSc2ncc(S(=O)(=O)c3cccs3)c(N)n2)cc1	nt	nt	-2	nt	nt
COc1ccc(-c2ccc(=O)n(CCCNS(=O)(=O)c3ccc(Cl)cc3)n2)cc1	nt	nt	-7	nt	nt
COc1cccc(C(=O)N[C@H](C(=O)N2CCC[C@H]2C(=O)NCc2ccccc2)C2CCCCC2)c1	nt	8	nt	nt	nt
c1ccc(-c2nnc(SCc3nc4ccccc4[nH]3)n2Cc2ccco2)nc1	6	6	88*	6	-1
CCCCCC1CCC(c2ccc(/C(N)=N/O)cc2)CC1 (centres undefined)	100*	16	nt	-5	3
CNc1nc(-c2ccccn2)cs1	nt	nt	118*	nt	nt
O=C(Nc1ccc(N2CCCC2)c(Cl)c1)c1ccc([N+](=O)[O-])o1	88	10	45*	33	24
Cc1ccc(C(=O)ON=Cc2c(C(F)(F)F)nn(C)c2Sc2ccc(Cl)cc2)cc1	0	nt	-3	-7	16
FC(F)(F)c1cccc(-c2cc3nc(NCCCn4ccnc4)ccn3n2)c1	nt	0	nt	nt	nt
O=C(Nc1cc(C(F)(F)F)ccc1N1CCOCC1)c1n[nH]c(=O)c2ccccc12	98*	-5	-11	100*	5
COCCCNC(=O)C(CC(N)=O)NC(=O)OCc1ccccc1 (centres undefined)	-2	-1	-15	0	-9
O=C(CCCSc1ccc(NC(=O)C2CC2)nn1)NCC1CCCO1 (centres undefined)	nt	nt	-1	nt	nt
COc1ccccc1NS(=O)(=O)c1ccccc1F	nt	nt	2	nt	nt
